# From PubChem BioAssay (Tox21)
# Records with an inconclusive call do not appear. Entries that show only a call come without a potency. Activity calls are given as the source filed them. Unless noted, calls come from the whole dose curve; as a rule, active = well fitted curve in the direction sought with a large enough effect in the repeat runs; inconclusive = weak or mixed curves; inactive = no such curve, though single readings can be large; an effect the other way counts as inactive or inconclusive.
# Columns and labels:
# [1] = qHTS assay to identify small molecule antagonists of the estrogen related receptor (ERR) signaling pathway - cell viability counter screen (AID 1224818); details: ERR reporter cell line viability counter screen; series mostly up to 46.1 µM
# Procedure, shortened: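 ERR cells, 2,000 per well, compound added after 6 h and incubated 17.5 h at 37 C. Viability read by CellTiter-Fluor fluorescence after a further 30 min at 37 C.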
# [2] = qHTS assay to identify small molecule antagonists of the estrogen related receptor (ERR) signaling pathway (AID 1224819; note: nearly all actives have a fitted effect of over 50% in size); details: ERR reporter cell line, luciferase inhibition; series mostly up to 46.1 µM
# Procedure, shortened: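 ERR reporter cell line (NTP) plated at 2,000 cells/well, settled 6 h at 37C/5% CO2, then exposed to LOPAC compounds for 18 h at 37C. One-Glo luciferase luminescence read after 30 min at room temperature.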
# [3] = qHTS assay to identify small molecule agonists of the estrogen related receptor (ERR) signaling pathway (AID 1224820); details: ERR reporter cell line, luciferase agonist mode; series mostly up to 46.1 µM
# Procedure, shortened: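 ERR reporter cells (NTP line) plated 2,000/well, incubated 6 h at 37 C/5% CO2, then pinned with compounds in DMSO and held 18 h at 37 C. One-Glo added; luminescence read after 30 min at room temperature.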
# [4] = test system: estrogen-related receptor alpha (ERRalpha) with PGC-1alpha coactivator, human; test: qHTS assay to identify small molecule antagonists of the estrogen related receptor signaling pathway with the pleiotropic PPARgamma coactivator (PGC) (AID 1224821; calls by dose curve; note: nearly all actives have a fitted effect of over 50% in size); details: ERR/PGC reporter cell line, luciferase, antagonist mode; series mostly up to 46.1 µM
# Procedure, shortened: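 Cells engineered for PGC/ERR signalling (line from NTP) were plated 6 h at 37 C/5% CO2, then exposed to DMSO-dissolved compound for 18 h at 37 C. Luciferase activity was read by One-Glo luminescence after 30 min at room temperature.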
# [5] = qHTS assay to identify small molecule antagonists of the estrogen related receptor signaling pathway with the pleiotropic PPARgamma coactivator (PGC) cell viability counter screen (AID 1224822); details: ERR/PGC reporter cell line viability counter screen; series mostly up to 46.1 µM
# Procedure, shortened: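 PGC/ERR cells rested 6 h, then compound-treated 17.5 h at 37 C. CellTiter-Fluor added for 30 min at 37 C, viability measured by fluorescence intensity.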
# [6] = qHTS assay to identify small molecule agonists of the estrogen related receptor signaling pathway with the pleiotropic PPARgamma coactivator (PGC) (AID 1224823); details: ERR/PGC reporter cell line, luciferase agonist mode; series mostly up to 46.1 µM
# Procedure, shortened: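 PGC/ERR reporter cells were seeded, rested 6 h at 37 C/5% CO2, then exposed to compounds in DMSO by pin transfer for 18 h at 37 C. Luciferase activity was read as luminescence after One-Glo reagent and 30 min at room temperature.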
# Potency is the fitted concentration of half-maximal effect.
Structure (SMILES),Potency [1],Potency [2],Potency [3],Potency [4],Potency [5],Potency [6]
O=c1[nH]ccc2c(O)cccc12,inactive,inactive,inactive,inactive,inactive,inactive
Nc1nc2c(cnn2CCc2ccccc2)c2nc(-c3ccco3)nn12,inactive,inactive,inactive,inactive,inactive,inactive
O=[N+]([O-])c1cccc2cn[nH]c12,inactive,inactive,inactive,inactive,inactive,inactive
COc1ccc(CCN(C)CCc2ccc(OC)c(OC)c2)cc1OC,inactive,inactive,inactive,inactive,inactive,inactive
CNCCNS(=O)(=O)c1cccc2cnccc12,inactive,21.1 µM (active),inactive,9.08 µM (active),inactive,inactive
NCCCCNCCCN,inactive,inactive,inactive,inactive,inactive,inactive
Nc1nc2ccc(Cl)cc2n2c(-c3ccccc3)nnc12,inactive,inactive,inactive,inactive,inactive,inactive
OC[C@H]1O[C@@H](n2cnc3c(NC4CCCCC4)ncnc32)[C@H](O)[C@@H]1O,inactive,inactive,inactive,inactive,inactive,8.74 µM (active)
CC(=O)SCC[N+](C)(C)C,inactive,inactive,inactive,inactive,inactive,inactive
CCn1c(=O)[nH]c2cc(Cl)c(Cl)cc21,inactive,inactive,inactive,inactive,inactive,inactive
Nc1ccc(-c2nc3ccc(-c4nc5ccc(N)cc5[nH]4)cc3[nH]2)cc1,inactive,inactive,inactive,inactive,inactive,inactive
O=C(c1ccc(OCCCc2cnc[nH]2)cc1)C1CC1,inactive,inactive,inactive,inactive,inactive,inactive
NC(=O)c1cc[n+](CC2=C(C(=O)O)N3C(=O)[C@@H](NC(=O)[C@@H](c4ccccc4)S(=O)(=O)[O-])[C@H]3SC2)cc1,inactive,inactive,inactive,inactive,inactive,inactive
N[C@@H](CC(=O)O)C(=O)O,inactive,inactive,inactive,inactive,inactive,inactive
Cc1cc(Cn2cnc3c2C[C@@H](C(=O)O)N(C(=O)C(c2ccccc2)c2ccccc2)C3)ccc1N,inactive,inactive,inactive,inactive,inactive,inactive
OC[C@H]1O[C@@H](n2cnc3c(NC4CCCC4)ncnc32)[C@H](O)C1O (stereo partly drawn),inactive,inactive,inactive,inactive,inactive,3.1 µM (active)
O=[N+]([O-])c1cccc2c(Br)[nH]nc12,inactive,inactive,inactive,inactive,inactive,inactive
CCN1/C(=C/C(C)=O)Sc2ccc(OC)cc21,inactive,11.9 µM (active),inactive,5.11 µM (active),inactive,inactive
C[N+]1(CCCCC[N+]2(C)CCCC2)CCCC1,inactive,inactive,inactive,inactive,inactive,inactive
CCNc1nc2c(ncn2[C@H]2C[C@H](O)[C@@H](CO)O2)c(=O)[nH]1,inactive,inactive,inactive,inactive,inactive,inactive

Structure (SMILES),Potency [1],Potency [2],Potency [3],Potency [4],Potency [5],Potency [6]
CCCn1c(=O)c(C)cn2nc(N)nc12,inactive,inactive,inactive,inactive,inactive,inactive
CN1C2CCC1CC(OC(=O)C(O)c1ccccc1)C2 (stereo not drawn),inactive,inactive,inactive,inactive,inactive,inactive
CN(CC[C@@H](Oc1ccc(C(F)(F)F)cc1)c1ccccc1)CC(=O)O,inactive,inactive,inactive,inactive,inactive,inactive
COc1ccc(-c2cc3ncc(C)n3c(Nc3ncccc3C(N)=O)n2)cc1OC,inactive,2.87 µM (active),inactive,2.37 µM (active),inactive,inactive
O=C(O)CCC/C=C\C[C@@H]1[C@@H](/C=C/[C@H](O)C2Cc3ccccc3C2)[C@@H](F)C[C@@H]1O,inactive,inactive,inactive,inactive,inactive,inactive
CC(=O)O[C@H]1CC2(C)[C@@H](C[C@@H](O)[C@H]3[C@@]4(C)CC[C@@H](O)[C@@H](C)[C@@H]4CC[C@@]32C)C1=C(CCC=C(C)C)C(=O)O (stereo partly drawn),inactive,inactive,inactive,inactive,inactive,inactive
CO/N=C(\C(=O)N[C@@H]1C(=O)N2C(C(=O)O)=C(CSc3nc(=O)c(O)nn3C)CSC12)c1csc(N)n1 (stereo partly drawn),inactive,inactive,inactive,inactive,inactive,inactive
CC1(C)CCC=[N+]1[O-],inactive,inactive,inactive,inactive,inactive,inactive
Cc1nc(N=Nc2ccc(C(=O)O)cc2)c(COP(=O)(O)O)c(C=O)c1O,inactive,inactive,inactive,inactive,inactive,inactive
O=C(N[C@@H](Cc1ccccc1)C(=O)CCl)OCc1ccccc1,19.6 µM (active),21.1 µM (active),inactive,16.8 µM (active),16.8 µM (active),inactive
C=C/C(C)=C/[C@@]1(C)SC(=O)C(C)=C1O,inactive,inactive,inactive,inactive,inactive,inactive
O=c1ccn([C@@H]2O[C@H](COP(=O)(O)OP(=O)(O)O)[C@@H](O)[C@H]2O)c(=O)[nH]1,inactive,inactive,inactive,inactive,inactive,inactive
CN(C)C(N)=NCCC[C@H](N)C(=O)O,inactive,inactive,inactive,inactive,inactive,inactive
COc1ccccc1CNCCCCCCNCCCCCCCCNCCCCCCNCc1ccccc1OC,inactive,inactive,inactive,inactive,inactive,inactive
COc1cccc(-c2cc(=O)c3ccccc3o2)c1N,inactive,inactive,1.96 µM (active),inactive,inactive,1.88 µM (active)
O=C(O)C1CCCN(CCC=C(c2ccccc2)c2ccccc2)C1 (stereo not drawn),inactive,inactive,inactive,inactive,inactive,inactive
NC(=S)c1ccc[n+]([C@@H]2O[C@@H](COP(=O)([O-])OP(=O)(O)OC[C@H]3O[C@@H](n4cnc5c(N)ncnc54)[C@H](OP(=O)(O)O)C3O)C(O)C2O)c1 (stereo partly drawn),inactive,inactive,inactive,inactive,inactive,18.8 µM (active)
NCCCCN,inactive,inactive,inactive,inactive,inactive,inactive
NCC(O)C1CCCCCCC1 (stereo not drawn),inactive,inactive,inactive,inactive,inactive,inactive
CCCn1c(=O)c2[nH]c(-c3ccc(S(=O)(=O)O)cc3)nc2n(CCC)c1=O,inactive,inactive,inactive,inactive,inactive,inactive

Structure (SMILES),Potency [1],Potency [2],Potency [3],Potency [4],Potency [5],Potency [6]
CN[C@H](CC(C)C)C(=O)N[C@H]1C(=O)N[C@@H](CC(N)=O)C(=O)N[C@H]2C(=O)N[C@H]3C(=O)N[C@H](C(=O)N[C@H](C(=O)O)c4cc(O)cc(O)c4-c4cc3ccc4O)[C@H](O)c3ccc(c(Cl)c3)Oc3cc2cc(c3O[C@@H]2O[C@H](CO)[C@@H](O)[C@H](O)[C@H]2O[C@H]2C[C@](C)(N)[C@H](O)[C@H](C)O2)Oc2ccc(cc2Cl)[C@H]1O,inactive,inactive,inactive,inactive,inactive,inactive
O=c1c(O)c(-c2cc(O)c(O)c(O)c2)oc2cc(O)cc(O)c12,inactive,inactive,inactive,inactive,inactive,inactive
O=C(O)CC1CCCc2ccccc2C1O (stereo not drawn),inactive,inactive,inactive,inactive,inactive,inactive
COCCOc1cc2nc[nH]c(=O)c2cc1OCCOC,inactive,inactive,inactive,inactive,inactive,inactive
NC1CONC1=O (stereo not drawn),inactive,inactive,inactive,inactive,inactive,inactive
COc1ccccc1N1CCN(CCCCN2C(=O)c3ccccc3C2=O)CC1,inactive,inactive,inactive,inactive,inactive,inactive
COc1ccc(C(=O)NCc2cccnc2)cc1C(=O)NCc1cccnc1,inactive,inactive,inactive,inactive,inactive,inactive
CC1=C(C(=O)O)N2C(=O)[C@@H](NC(=O)C(N)c3ccccc3)[C@H]2SC1 (stereo partly drawn),inactive,inactive,inactive,inactive,inactive,inactive
Nc1nc2c(ncn2[C@@H]2O[C@H](CO)[C@@H](O)[C@@H]2O)c(=O)[nH]1,inactive,inactive,inactive,inactive,inactive,inactive
NC[C@H]1O[C@@H](n2cnc3c(N)ncnc32)[C@H](O)[C@@H]1O,inactive,inactive,inactive,inactive,inactive,inactive
CCN1C(=O)C=CC1=O,inactive,inactive,inactive,inactive,inactive,inactive
CC(C)(C)NCC(O)COc1cccc2[nH]c(=O)[nH]c12 (stereo not drawn),inactive,inactive,inactive,inactive,inactive,inactive
Cc1ccc([N+](=O)[O-])cc1S(=O)(=O)N(C)C,inactive,inactive,inactive,inactive,inactive,inactive
c1ccc2nc(C3=NCCN3)ccc2c1,inactive,inactive,inactive,inactive,inactive,inactive
O=C1NC(=O)C(c2ccccc2[N+](=O)[O-])=C1Nc1ccc(O)c(Cl)c1,inactive,inactive,inactive,inactive,inactive,inactive
CCCCCCCCCCC/C=C\C(C)(C)/C=C\CCCC(=O)O,inactive,inactive,inactive,inactive,inactive,inactive
NC(N)=[N+]1CCc2ccccc2C1,inactive,inactive,inactive,inactive,inactive,inactive
CCCCCCCCCCCCCCSCC(=O)O,inactive,inactive,inactive,inactive,inactive,inactive
